PubChem BioAssay (EPA / NIEHS)
Inconclusive results are not listed. Activity calls are given as the source filed them. Rule for the calls: active = hit-call score of the fitted dose curve at least 0.9, where 1 is the maximum; inconclusive = response in the unintended direction; inactive = score below 0.9.

Assays:
[1] = target: human Adrenergic, Alpha 2A Receptor (Adra2A), ADRA2A (gene 150) (UniProt P08913); experiment: NVS_GPCR_hAdra2A: NovaScreen (NVS) G Protein-Coupled Receptor Assay for human Adrenergic, Alpha 2A Receptor (Adra2A) (AID 2283257)
Method in brief: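 Displacement of a specific radioligand from HT29 membrane protein was counted by filter scintillation after 1 h. Compounds were screened in duplicate at 25 uM, and actives were retested in concentration series. Fitting was positive-direction against DMSO.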

[2] = target: human Adrenergic, Beta 1 Receptor (Adrb1), ADRB1 (gene 153) (UniProt P08588); experiment: NVS_GPCR_hAdrb1: NovaScreen (NVS) G Protein-Coupled Receptor Assay for human Adrenergic, Beta 1 Receptor (Adrb1) (AID 2283258)
Method in brief: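 Membranes/protein extracted from human neuroepithelioma cells, radioligand competition binding read by filtration and scintillation 2 h post-dose. Single 25 uM duplicate screen, then concentration-response follow-up; DMSO as negative control.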

Chain of human Adrenergic, Beta 1 Receptor (Adrb1), ADRB1 (gene 153) (P08588 whole entry, looked up): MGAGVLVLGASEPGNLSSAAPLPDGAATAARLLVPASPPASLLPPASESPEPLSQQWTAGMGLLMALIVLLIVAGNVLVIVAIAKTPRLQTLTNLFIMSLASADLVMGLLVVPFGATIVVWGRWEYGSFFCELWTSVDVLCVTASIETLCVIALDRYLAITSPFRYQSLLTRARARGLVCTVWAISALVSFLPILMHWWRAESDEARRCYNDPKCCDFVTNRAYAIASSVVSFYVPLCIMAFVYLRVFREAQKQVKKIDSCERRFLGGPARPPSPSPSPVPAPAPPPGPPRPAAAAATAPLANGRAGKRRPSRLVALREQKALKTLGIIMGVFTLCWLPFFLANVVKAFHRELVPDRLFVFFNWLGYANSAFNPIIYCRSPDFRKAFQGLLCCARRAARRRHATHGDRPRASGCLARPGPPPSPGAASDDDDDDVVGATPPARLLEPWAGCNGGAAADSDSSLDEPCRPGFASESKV
Chain of human Adrenergic, Alpha 2A Receptor (Adra2A), ADRA2A (gene 150) (P08913 whole entry, looked up): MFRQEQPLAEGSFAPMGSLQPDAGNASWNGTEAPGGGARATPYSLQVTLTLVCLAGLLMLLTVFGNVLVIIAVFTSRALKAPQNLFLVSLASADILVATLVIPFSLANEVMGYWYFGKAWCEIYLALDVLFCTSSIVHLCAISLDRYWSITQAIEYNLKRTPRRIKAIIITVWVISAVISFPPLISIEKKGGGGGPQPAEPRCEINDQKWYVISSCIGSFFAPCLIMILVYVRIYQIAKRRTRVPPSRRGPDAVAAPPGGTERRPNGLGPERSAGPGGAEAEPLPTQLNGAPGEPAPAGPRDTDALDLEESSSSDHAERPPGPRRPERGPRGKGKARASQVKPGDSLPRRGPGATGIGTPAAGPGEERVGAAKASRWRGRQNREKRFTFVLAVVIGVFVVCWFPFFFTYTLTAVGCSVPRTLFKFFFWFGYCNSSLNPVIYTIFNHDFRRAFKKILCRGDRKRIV

Which AC50 [1] does the source give for `CCCN(CC)CC1COC2(CCC(C(C)(C)C)CC2)O1` (centres undefined) here?
Its AC50 is 3.99 µM (active).

How did the AC50 [1] turn out when `Cn1c(-c2ccccc2)cc(-c2ccccc2)[n+]1C` was run?
The AC50 was 1.32 µM (active).

For `CC(C)=CC1C(C(=O)OCc2coc(Cc3ccccc3)c2)C1(C)C` (centres undefined), which AC50 [2] is on record?
Its AC50 is 25 µM (active).

With `CC(C)Nc1nc(Cl)nc(NC(C)C)n1` as the molecule, how does the AC50 [2] read?
The AC50 was 6.34 µM (active).
